Compound activity deposited in PubChem BioAssay by National Center for Advancing Translational Sciences (NCATS).
Shiga inhibitor = Shiga toxin inhibition; Vero cells, Shiga toxin protein synthesis inhibition reporter; inhibition, % at 38.7 µM; 9.2% of 290,000 active; in the data active = inhibition mostly above about 28%, no sharp cut-off; inactive = mostly below about 43%; also: 0% is about no effect
CHX counter = counter-screen for Shiga toxin inhibitors: cycloheximide protein synthesis inhibition; cell reporter, cycloheximide protein synthesis inhibition counterscreen; max response, %; 12% of 300,000 active; AID 2314; in the data active = max response mostly above about 13%, no sharp cut-off; inactive = mostly below about 14%; also: read at 38.3 µM for the half of the compounds with a filed dose; 0% is about no effect
MARV entry inh = Marburg virus entry inhibition; AID 540276; 1.8% of 300,000 active; Marburg virus pseudotyped entry inhibition, cell reporter; Potency, µM (highest dose often 37.8 µM), inactives show at the top dose activity change, negative = inhibition, actives largely listed as inhibitors; calls by dose curve; tested in HEK293 cells; also: potency is read from the fitted curve at half-maximal effect; % is scaled to controls: 0 for no effect and ±100 for the full control effect
LASV entry inh = inhibitors of Lassa virus binding or cell entry; Lassa virus pseudotype entry inhibition, cell reporter; Potency, µM (series often up to 37.9 µM), inactives show at the highest dose activity change, negative = inhibition, hits mostly inhibitors; 1.2% of 300,000 active; AID 540256; calls by dose curve; tested in HEK293 cells; also: potency is read from the fitted curve at half-maximal effect; % is scaled to controls: 0 for no effect and ±100 for the full control effect; nearly all actives have a fitted effect of over 50% in size
Numbers without * were called inactive; ? = inconclusive; nt = not tested or not shown; ! = repeats disagree; [ ] = another dose, or the depositor's remark. Most compounds without a hit are left out; they make up all but 12% or so of the library.

SMILES	Shiga inhibitor	CHX counter	MARV entry inh	LASV entry inh
COc1ccc(N(CC(=O)NCCC2=CCCCC2)S(=O)(=O)c2c(C)[nH]c(=O)[nH]c2=O)cc1	3.1	-0.6	nt	nt
COc1cc(NC(=O)c2cc3cc4cc(OC)ccc4nc3o2)cc(OC)c1	nt	nt	nt	1.6%[46.1 µM]
FC(F)(F)c1cc(CO[C@H]2CCCN[C@H]2c2ccccc2)cc(C(F)(F)F)c1	nt	nt	14.1µM*	nt
COc1ccc(-c2noc(-c3ccccc3Cl)n2)cc1OC	65.1*	56.1*	13.4%	-27.0%
CCOC(=O)N1CCC(Nc2c(-c3ccccc3)c(=O)c2=O)CC1	-12.4	-3.3	-2.6%	-5.2%
O=C(COc1cc(Cl)c(Cl)cc1Cl)Nc1cccc(O)c1	115.1*	38.1*	nt	nt
Cc1nnc(SCc2ccc(Cl)cc2)c2cc3occc3n12	nt	nt	nt	-3.8%[46.1 µM]
CCOC(=O)/C(=N\Nc1ccccc1[N+](=O)[O-])c1csc(N)n1	35.6	21.4*	nt	nt
CC(C)(C)NC(=O)C(=O)N/N=C/c1ccc(F)cc1	47.9*	26.1*	?	-0.3%
CN(CCc1cn[nH]c1)C(=O)C1CCC(=O)N(CC2CCCCC2)C1 (stereo not given)	-8.2	-2.8	-0.5%	16.0%
O=C(CN1C(=O)NC2(CCCCCC2)C1=O)c1ccc2c(c1)OCCO2	117.9*	36.0*	-15.6%[46.1 µM]	?
Cc1cc(C)[n+]2n1C(=O)C(c1ccccc1)=C2[O-]	57.2	32.8*!	?	27.8%[46.1 µM]
COc1ccc(CNC(=O)CN(c2cc(C(F)(F)F)ccc2Cl)S(C)(=O)=O)cc1	nt	nt	?	-10.0%[46.1 µM]
O=C(Cn1cnc2ccccc21)NCCCN1CCOCC1	24.6*	23.6*	6.3%	0.4%
Cc1nc(N2CCC(C)CC2)c2nnn(Cc3ccccc3)c2n1	56.1*	11.6	-1.3%	-1.9%
CC(C)COCC(O)CCC(=O)NNC(=S)Nc1ccccc1 (stereo not given)	-8.2	-1.7	8.0%	14.7%
O=C(O)c1ccc(Nc2ncnc3ccccc23)cc1	20.3	15.8*	nt	nt
CC(C)Oc1cccc(C(=O)NC(=S)Nc2ccccc2)c1	119.7*	93.6*	-38.8%	?
CC1=NN(C(=O)c2cccnc2)C(O)(C(F)(F)F)C1 (stereo not given)	-10.5	-0.8	-11.2%[46.1 µM]	35.3%[46.1 µM]
COc1cc(NC(=O)c2cccnc2)c(OC)cc1NC(=O)c1ccc(Br)cc1	12.6	-2.7	?	-18.3%[46.1 µM]
Nn1c(SCC(=O)Nc2ccc3c(c2)OCO3)nnc1-c1ccc(Cl)cc1	0.8	-1.5	6.3%	7.7%
COc1cc(C(=O)Nc2ccc(-c3nc4cc(C)c(C)cc4o3)cc2)cc(OC)c1OC	nt	nt	nt	2.4%[46.1 µM]
COc1cccc2cc(C(=O)NCCc3ccccc3)oc12	-21.7	-8.8	nt	nt
CCN1CCCC1CNC(=O)C(=O)Nc1ccccc1 (stereo not given)	85.6*	29.4*	?	-5.8%[46.1 µM]
Cn1ccnc1SCC(=O)Nc1ccc(Oc2ccccc2)cc1	54.7	24.4*	-17.5%	-23.9%
SMILES	Shiga inhibitor	CHX counter	MARV entry inh	LASV entry inh
COc1ccc(-c2noc(-c3ccoc3C)n2)cc1	56.5*	59.4*	?	-21.1%
CCOCCn1c(SCc2ccccc2)nc2c1c(=O)[nH]c(=O)n2C	-3.0	-5.7	nt	nt
C/C(N)=C(/C#N)C(=O)CSc1n[nH]c(-c2ccccc2Br)n1	65.7*	46.2*	?	15.7%[46.1 µM]
CC(=O)c1c(C)[nH]c(C(=O)Nc2cc(C)ccc2C)c1C	-13.8	-2.6	-1.1%	nt
CCOC(=O)N/N=C/C=C/c1ccccc1[N+](=O)[O-]	73.4*	21.8*	7.2%[46.1 µM]	-7.7%
CC(NC(=O)C12CC3CC(CC(C3)C1)C2)c1ccc(F)cc1 (stereo not given)	-14.7	-4.4	3.3%[46.1 µM]	-16.0%
COc1ccc(C(CC(=O)Nc2ccc(Br)cn2)N2Cc3ccccc3C2=O)cc1 (stereo not given)	nt	nt	nt	-14.0%[46.1 µM]
CCCCN(C)C(=O)c1cc2cc3ccc(OC)cc3nc2o1	79.3*	28.9*	nt	nt
O=C(NC(=S)NCc1ccccc1)c1ccccc1F	10.4	13.4	11.7%	3.2%
COCCCn1c(=N)c(C(=O)NC2CCCC2)cc2c(=O)n3cccc(C)c3nc21	nt	nt	19.7%[46.1 µM]	?
O=c1cc(-c2ccco2)oc2ccc(Cl)cc12	28.3	0.6	7.5%	1.2%
O=C1C(C=NCc2cccnc2)=C(O)c2ccccc21	100.7*	71.6*	0.3%	?
CC(C)(C)c1ccc(CN(Cc2ccccc2)C(c2ccccn2)c2nnnn2C(C)(C)C)cc1 (stereo not given)	13.6	-1.6	?	5.62µM*
COc1ccc(-c2cc(C(F)(F)F)nc(NCCc3ccccc3)n2)cc1OC	nt	nt	-16.9%[46.1 µM]	4.0%[46.1 µM]
O=C(CNC(=O)c1cccs1)c1ccc(Cl)cc1	78.8*	37.5*	?	-16.0%
CCN(CC)CCNC(=O)c1cc2cc3ccc(OC)cc3nc2o1	-6.5	-3.6	nt	nt
O=C(/C=C/Nc1ccc(F)c(F)c1)c1ccc(Br)cc1	92.7*	56.6*	?	?
N/C(=N\OC(=O)c1cccc(Cl)c1)c1cccnc1	98.6*	47.5*	?	?
CCc1c(C)nc2nncn2c1Nc1cccc(C)c1	nt	nt	0.6%[46.1 µM]	-6.7%[46.1 µM]
Cc1cccc(CCn2c(=O)c3ccccc3n(CC(=O)Nc3ccccc3F)c2=O)c1	nt	nt	5.5%[46.1 µM]	?
Cc1csc(NC(=O)CSc2nnc(-c3ccccc3)o2)n1	52.4*	27.9*	?	?
CCOC(=O)Cn1c(S(=O)(=O)Cc2ccc(F)cc2)nc(-c2ccccc2)c1-c1ccccc1	-3.2	3.0	4.11µM*	2.59µM*
O=C(CCCN1C(=O)c2ccccc2C1=O)N1CCOCC1	-8.3	1.1	?	-0.4%[46.1 µM]
Oc1ccccc1C1=NN(c2ccccc2)C(c2ccc(F)cc2)C1 (stereo not given)	1.6	6.3	-9.8%[46.1 µM]	-23.5%[46.1 µM]
CC(C)(C)C1CCc2c(sc(NC(=O)c3ccco3)c2C(N)=O)C1 (stereo not given)	24.1	14.9*	3.6%	-7.1%
SMILES	Shiga inhibitor	CHX counter	MARV entry inh	LASV entry inh
Cc1ccc(-c2cc(C(=O)Nc3cccnc3)[nH]n2)c(O)c1C	100.4*	38.8*	?	?
CC(C)(C)OC(=O)CNC(=O)c1nc[nH]c1C(=O)N1CCc2ccccc2C1	-1.8	1.4	nt	nt
Cc1ccsc1C(=O)N/N=C/c1ccc2c(c1)OCO2	77.7*	41.9*	?	?
COc1ccccc1N1CCN(C(=O)C(C)CS(=O)(=O)c2ccc3c(c2)NC(=O)CS3)CC1 (stereo not given)	11.7	8.4	nt	nt
CCNc1ccc(C(=O)O)cc1N	60.9*	32.1*	?	-23.0%
Cc1ccc(C(=O)NCCNS(C)(=O)=O)cc1	45.2	14.5	nt	nt
CC(=O)N1CCN(c2nc3cc4c(cc3nc2NS(=O)(=O)c2ccccc2)OCCO4)CC1	-19.4	-3.4	-9.1%	-11.9%
CC(/C=N/Nc1nnc(C)c(=O)[nH]1)=C\c1ccccc1	81.2*	26.3*	?	?
Cc1cccc(C(C)C)c1NC(=O)c1ccc(CN(c2ccccc2)S(=O)(=O)c2ccccc2)cc1	-7.1	7.7	?	-23.6%
COc1ccc(C(CNCC(O)COc2c(C)ccc(C)c2C)N(C)C)cc1 (stereo not given)	-5.1	-4.4	nt	nt
CCOC(=O)C1(Cc2cccc(OC)c2)CCN(Cc2cccc(O)c2)CC1	11.9	-3.0	?	-14.8%
CCOC(=O)C1(Cc2ccc(OC)cc2)CCN(S(C)(=O)=O)CC1	50.1*	47.1*	-6.4%[46.1 µM]	15.4%[46.1 µM]
